Holding throughout (assay type): functional
For experiment [1], the target named is Solute carrier family 2, facilitated glucose transporter member 1 (Homo sapiens) (UniProt P11166). As to the kind of experiment: ST_JUDE_LEISH: Cytotoxicity at 2uM final concentration against transgenic Leishmania Mexicana promastigotes LmGLUT1 that are glucose transport deficient and complemented with the human glucose transporter GLUT1. Activity is measured by DNA content using SYBR green in vitro.

The target of experiment [2] is Hexose transporter 1 (Plasmodium falciparum) (UniProt O97467). As to the kind of experiment: ST_JUDE_LEISH: Cytotoxicity at 2uM final concentration against transgenic Leishmania Mexicana promastigotes LmPfHT that are glucose transport deficient and complemented with the Plasmodium falciparum hexose transporter. Activity is measured by DNA content using SYBR green in vitro.

Experiment [3] addresses Glucose transporter (Leishmania mexicana) (UniProt O61059). As to the kind of experiment: ST_JUDE_LEISH: Cytotoxicity at 2uM final concentration against transgenic Leishmania Mexicana promastigotes LmGT2 that are glucose transport deficient and complemented with the L. Mexicana glucose transporter 2. Activity is measured by DNA content using SYBR green in vitro.

Molecules are shown by their SMILES.

A word on the inhibition: it is the relative decrease from the control value, in per cent.

Chain of Solute carrier family 2, facilitated glucose transporter member 1 (Homo sapiens) (P11166 whole entry): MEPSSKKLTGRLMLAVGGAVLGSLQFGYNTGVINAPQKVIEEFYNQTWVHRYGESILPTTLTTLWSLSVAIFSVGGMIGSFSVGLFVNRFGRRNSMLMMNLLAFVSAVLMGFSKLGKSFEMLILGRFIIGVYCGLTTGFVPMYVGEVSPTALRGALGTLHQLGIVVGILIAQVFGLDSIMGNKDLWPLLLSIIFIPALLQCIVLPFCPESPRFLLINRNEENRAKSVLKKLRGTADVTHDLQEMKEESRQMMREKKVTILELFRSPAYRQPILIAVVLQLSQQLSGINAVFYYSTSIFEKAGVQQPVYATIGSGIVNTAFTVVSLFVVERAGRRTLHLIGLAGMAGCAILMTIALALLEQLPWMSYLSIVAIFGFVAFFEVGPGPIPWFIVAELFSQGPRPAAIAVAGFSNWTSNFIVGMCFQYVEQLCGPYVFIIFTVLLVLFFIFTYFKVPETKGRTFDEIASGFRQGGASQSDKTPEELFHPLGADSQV

On to `Brc1cc(Br)c2c(c1)C(NCCCNc1nc3ncccc3[nH]1)CCN2` (stereo not drawn), for which the inhibition in experiment [1] stood at 68%; in experiment [2] it was 78.5%; in experiment [3], 73.5%.
Turning to `O=C(Nc1ccc(OC2CCN(Cc3ccsc3)C2)c(Cl)c1)c1ccsc1` (stereo not drawn), the values for the inhibition in experiment [1], in experiment [2] and in experiment [3] were 2.57%, 2.64% and 1.08%, respectively.
The like results for `Nc1ncnc2nc(-c3ccc(F)cc3)cc(-c3ccc(NC(=O)c4ccccc4)cc3)c12` were, in that order, 4.74%, 2.67% and 2.02%.
`Cc1c(F)cc(C(=O)NC2CC2)cc1-c1ccc2c(cnn2S(=O)(=O)c2ccc(C#N)cc2)c1`: the figures for the inhibition in experiment [1], in experiment [2] and in experiment [3] were -0.7%, 1.11% and 0.73%, respectively.
The like results for `COc1ccc2nccc([C@@H](O)CN3CCC(NCc4[nH]c5ccccc5c4F)CC3)c2c1` were, in that order, 9.88%, 9.58% and 1.18%.
Consider `CCCOc1ccc(CCNCCCCNCCc2ccc(OCCC)c3ccccc23)c2ccccc12`, for which the inhibition in experiment [1] amounted to 101%; in experiment [2], 99.1%; in experiment [3], 105%.
As for `FC(F)(F)c1ccc(CSc2ccc3nnc(-c4ccccn4)n3n2)cc1`, the figures for the inhibition in experiment [1], in experiment [2] and in experiment [3] were 9.17%, 9.71% and 7.64%, respectively.
The like results for `CCn1c(Sc2ccc(C#N)c([N+](=O)[O-])c2)nnc1-c1ccc(OC)cc1` were, in that order, 2.25%, 4.95% and 2.61%.
Consider `CCCCCCN1CCN(Cc2cccc(NC(=O)c3cc4ccccc4s3)c2)CC1`, for which the inhibition came to 2.76% in experiment [1], 2.43% in experiment [2] and 2.42% in experiment [3].
The corresponding values for `CCCNCc1ccc(-c2ccc(CN(CCOC)C(=O)Cc3cccnc3)cc2)nc1` are 0.25%, 1.34% and 3.67%.
The corresponding values for `CN1CCC(c2c[nH]c3ccc(NC(=O)Nc4ccc(-c5ccncc5)cc4Cl)cc23)CC1` are 1.45%, 1.38% and 2.14%.
`COc1cc(NC(=O)NC(CCN2CCC3(CCc4ccccc43)CC2)c2ccc(Cl)c(Cl)c2)cc(OC)c1OC` (stereo not drawn): the values for the inhibition in experiment [1], in experiment [2] and in experiment [3] were 0.41%, 0.09% and -3.62%, respectively.
The corresponding values for `Cc1cc(C(=O)CN2C(=O)NC3(CCCc4ccccc43)C2=O)c(C)n1Cc1ccco1` (stereo not drawn) are 1.28%, 0.08% and -1.89%.
The like results for `COc1ccc(C=CC(=O)Nc2ccc(N3CCCC3)cc2)cc1` were, in that order, 1.15%, -1.95% and -1%.
For the compound `COc1ccc(CNCc2ccsc2)cc1-c1ccc(S(=O)(=O)NCCN2CCCC2)s1`, the inhibition in experiment [1] was 8.12%; in experiment [2], 8.67%; in experiment [3], 5.77%.
The corresponding values for `COc1ccc(N2CCN(CCCNC(=O)c3ccc(NC(=O)c4cc(Cl)cc(Cl)c4)cc3)CC2)c(OC)c1` are 4.49%, 0.82% and 3.87%.
The corresponding values for `O=C(Nc1ccc(F)c(C(F)(F)F)c1)NC1CCN(CCCCCNC(=O)C2CC2c2ccc(Cl)c(Cl)c2)CC1` (stereo not drawn) are 4.2%, 3.79% and 4.44%.
The corresponding values for `COc1ccc(Nc2ccnc3cc(Cl)ccc23)cc1OC` are 10.1%, 10.7% and 7.28%.
Regarding `CCCc1cc(C(=O)N[C@@H](Cc2ccccc2)[C@H](O)CNC(C)C)c(F)c(N2CCCC2=O)c1`, the values for the inhibition in experiment [1], in experiment [2] and in experiment [3] were -2.2%, -0.79% and -0.74%, respectively.
The corresponding values for `O=C(c1ccc([N+](=O)[O-])o1)N1CCC(Cc2ccc(C(F)(F)F)cc2)CC1` are 9.05%, 22.5% and 0.45%.
For the compound `Cc1ccc(Nc2nc(N/N=C/c3cccc(O)c3)nc(Nc3ccc([N+](=O)[O-])cc3)n2)cc1C`, the inhibition in experiment [1] came out at 3.08%; in experiment [2] it was 3.36%; in experiment [3], 2.77%.
The like results for `Cc1[nH]c(C)c(-c2ccc(Oc3ccc(Cl)cc3)cc2)c(=O)c1Cl` were, in that order, 2.75%, 2.92% and 1.25%.
With `O=C(/C=C/c1ccc(Cl)c(Cl)c1)NCCCCCN1CCN(C(=O)Nc2ccc(C(F)(F)F)cc2)CC1`, the inhibition in experiment [1] amounted to 2%; in experiment [2] it was 1.98%; in experiment [3] it was 0.71%.
As for `COc1ccc2ncc(F)c(CCN3CC[C@@H](CNCc4cc(C)c5c(c4)OCCO5)C3)c2n1`, the inhibition in experiment [1] amounted to 7.09%; in experiment [2], 8.46%; in experiment [3] it was 5.39%.
The corresponding values for `CC(C)(C)c1ccc(NC(=O)c2ccc(CN3CCCN(Cc4cccc(Cl)c4)CC3)cc2)cc1` are 4.39%, 2.95% and 1.91%.
The corresponding values for `O=C(NC1CCN(Cc2ccccc2)CC1)c1ccc(-c2nc3cc(Cl)c(Cl)cc3[nH]2)s1` are 0.03%, 1.08% and 1.39%.
In the case of `COc1cc(NC(=O)N2CCOC(CCN3CCC(c4ccccc4)CC3)(c3ccc(Cl)c(Cl)c3)C2)cc(OC)c1` (stereo not drawn), the inhibition in experiment [1] is 0.76%; in experiment [2], 1.73%; in experiment [3], -1.37%.
As for `CCN1CCN(c2cc(C)c3cc(NC(=O)c4cccc(C(F)(F)F)c4)ccc3n2)CC1`, the figures for the inhibition in experiment [1], in experiment [2] and in experiment [3] were 3.14%, 3.29% and 1.11%, respectively.
`COc1ccc(Br)cc1/C=C/C(=O)Nc1cccc(C2CCN(C)CC2)c1`: the inhibition in experiment [1] came to 3.43%; in experiment [2], 0.87%; in experiment [3], 4.16%.
The like results for `CCCC(C)c1ccc(N2C(N)=NC(N)=NC2(C)C)cc1` (stereo not drawn) were, in that order, 2.85%, 2.75% and 0%.
For `Cc1cc(C=C2SC(=Nc3ccccc3)N(C3CCCC3)C2=O)c(C)n1-c1ccc(Cl)cc1`, the values for the inhibition in experiment [1], in experiment [2] and in experiment [3] were 0.96%, 0.85% and 1.29%, respectively.
With `Cc1cc(Cl)ccc1OC(C)C(=O)N1CCc2ccccc21` (stereo not drawn), the inhibition in experiment [1] is -3.17%; in experiment [2], 0.81%; in experiment [3], -0.66%.
The corresponding values for `O=C(NC1CCCCN(Cc2ccccc2O)C1)c1cc(F)cc(F)c1` (stereo not drawn) are 4.28%, 5.08% and 3.51%.
In the case of `COc1ccc(Cl)cc1-c1nc(C(=O)NCCN2CCCCC2)c(C)s1`, the inhibition in experiment [1] turned out to be 1.59%; in experiment [2] it was 2.9%; in experiment [3] it was 5.49%.
The like results for `CCOC(=O)c1c(CN2CCCC2)n(-c2ccccc2)c2cc(Br)c(O)cc12` were, in that order, 17%, 14% and 16.7%.
The like results for `N#CC(CC(=O)c1ccc(Cl)cc1)c1cccc(F)c1` (stereo not drawn) were, in that order, 1.46%, -1.27% and 1.13%.

For the origin of these results see ChEMBL document CHEMBL3433997, “St. Jude Leishmania screening dataset” (2016).
